Data on eight compounds can be found in PubChem BioAssay (Tox21).

SMILES strings stand for the structures. Unmarked numbers belong to inactive results. Results filed as inconclusive are left out. The source made the active and inactive calls. Unless noted, the call rests on the fitted dose curve.

Assay [1] can be described thus: Nuclear factor erythroid 2-related factor 2/antioxidant responsive element (Nrf2/ARE) small molecule agonists: luciferase reporter gene qHTS assay in human keratinocytes (AID 1919969). Further: nearly all actives have a fitted effect of over 35% in size. Further: potency means the concentration at half of the fitted maximal effect.
Assay [2] addresses KiSS-1 receptor (Homo sapiens) (UniProt Q969F8). Nature of the assay: Human kisspeptin (KISS1R) small molecule agonists, calcium flux assay in KISS1R-HEK293 cells (AID 1920064; active means well fitted activation curve with a large enough effect in the repeat runs). The method, boiled down:
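Cell line: HEK293, stable human KISS1R. Dye loading 1 h at 37 C after 18 h culture. Read: kinetic fluorescence, 480/540 nm, 3 min at 1 s intervals.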

The nature of assay [3]: G protein-coupled receptor (GPCR) small molecule agonists, calcium flux assay: HEK293 wild type cell line counter screen (AID 1920065). The method, boiled down:
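Tox21 10K compounds, 15 concentrations each in triplicate, pin-transferred in DMSO onto dye-loaded cells; kinetic read at 480/540 nm for 3 min, 1 s intervals.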

A short description of assay [4]: p53 small molecule agonists, cell-based qHTS assay with human liver microsomes (AID 1963577). The method, boiled down:
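Cells carrying a p53-responsive bla reporter were rested 5 h (37 C, 5% CO2) before compound transfer. Human liver microsomes plus NADPH, 0.5 mg/mL final apiece, supplied metabolism during the 16 h 37 C exposure.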

A short description of assay [5]: p53 small molecule agonists, cell-based qHTS assay with rat liver microsomes (AID 1963578). The method, boiled down: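 Fluorescence from a beta-lactamase reporter under a p53 response element was measured after cells had been incubated 16 h at 37 C with test compound and rat liver microsomes plus NADPH (0.5 mg/mL final each).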
A short description of assay [6]: p53 small molecule agonists, cell-based qHTS assay with human liver microsomes: qHTS cell viability counter screen (AID 1963579). Further: nearly all actives have a fitted effect of over 45% in size. Further: potency means the concentration at half of the fitted maximal effect. The method, boiled down: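 Seed p53RE-bla cells at 4,000 per well; incubate 5 h at 37 C; add compound, human liver microsomes and NADPH; incubate 16 h at 37 C; add CellTiter-Glo; after 30 min at room temperature, read luminescence.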
The nature of assay [7]: p53 small molecule agonists, cell-based qHTS assay: qHTS cell viability counter screen (AID 1963581). Further: nearly all actives have a fitted effect of over 45% in size. Further: potency means the concentration at half of the fitted maximal effect. The method, boiled down: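 ATP content measured by luminescence in HCT-116 p53RE-bla cells treated 16 h at 37 C, same wells as the reporter screen.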
The nature of assay [8]: p53 small molecule agonists, cell-based qHTS assay (AID 1963582; active means well fitted activation curve with a large enough effect in the signal ratio in the repeat runs, not every such curve was filed as active; the % refers to the signal ratio). The method, boiled down:
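16 h compound exposure (37 C) of p53 response element–bla cells, preceded by 5 h recovery at 37 C/5% CO2; read-out via LiveBLAzer B/G FRET substrate, 2 h RT, fluorescence intensity.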

For assay [9], the target named is 5-hydroxytryptamine receptor 2A (Homo sapiens) (UniProt P28223). Kind of assay: 5-hydroxytryptamine receptor 2A (HTR2A) small molecule antagonists, cell-based qHTS assay (AID 1963586). Further: nearly all actives have a fitted effect of over 45% in size. Further: potency means the concentration at half of the fitted maximal effect. The method, boiled down:
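CHO cells stably expressing human HTR2A were plated for 18 h at 37 C, then loaded with calcium dye for 1 h. Compounds were preincubated 5 min at room temperature before DOI (4 nM solution) was added. Kinetic fluorescence was read for 3 min.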

Assay [10] has the same target. Nature of the assay: 5-hydroxytryptamine receptor 2A (HTR2A) small molecule agonists, cell-based qHTS assay (AID 1963587). Further: nearly all actives have a fitted effect of over 30% in size. Further: potency means the concentration at half of the fitted maximal effect. The method, boiled down: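 CHO cells stably expressing human HTR2A, plated 18 h, loaded with calcium dye 1 h at 37 C. Agonist mode: compounds added and intracellular calcium fluorescence recorded kinetically for 2 min at 1 sec intervals.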
Assay [11] deals with Muscarinic acetylcholine receptor M1 (Homo sapiens) (UniProt P11229). Kind of assay: Cholinergic receptor muscarinic 1 (CHRM1) small molecule agonists, cell-based qHTS assay (AID 1963589). Further: nearly all actives have a fitted effect of over 35% in size. Further: potency means the concentration at half of the fitted maximal effect. The method, boiled down:
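Homogeneous fluorescence calcium flux, agonist mode. Human M1-expressing CHO cells; compound dosed at 15 concentrations, three independent runs; signal sampled every 1 sec.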

The target in assay [12] is Beta-2 adrenergic receptor (Homo sapiens) (UniProt P07550). Nature of the assay: Adrenergic beta2 receptor (ADRB2) small molecule agonists, cell-based qHTS assay (AID 1963593).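 Further: CHO cells stably overexpressing human ADRB2.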 The method, boiled down: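 CHO cells stably over-expressing ADRB2 were plated overnight at 37C, then dosed with compounds plus a stimulation mix containing 100uM IBMX and 25uM Ro-20-1724 for 0.5hr at room temperature. cAMP was measured by HTRF competition, 1hr.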

Assay [13] has as its target Gonadotropin-releasing hormone receptor (Homo sapiens) (UniProt P30968). Kind of assay: Human gonadotropin-releasing hormone receptor (GnRHR) small molecule agonists, calcium flux assay in GnRHR-HEK293 cells (AID 1920063). Further: nearly all actives have a fitted effect of over 35% in size. The method, boiled down: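 Compounds dissolved in DMSO are pin-transferred onto dye-loaded GnRHR-HEK293 cells, which were seeded 18 h before at 37 C/5% CO2. Calcium signal is read as fluorescence intensity at 1 s intervals for 3 min.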

The nature of assay [14]: p53 small molecule agonists, cell-based qHTS assay with rat liver microsomes: qHTS cell viability counter screen (AID 1963580). Further: nearly all actives have a fitted effect of over 45% in size. Further: potency means the concentration at half of the fitted maximal effect. The method, boiled down: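 After the beta-lactamase ratio was read, CellTiter-Glo was added to the same wells and luminescence measured at 30 min; cells had been treated 16 h at 37 C with compounds, rat liver microsomes and NADPH (0.5 mg/mL final each).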

Assay [15] is described as follows: cAMP Responsive Elements (CRE) small molecule agonists, cell-based qHTS assay (AID 1963590). The method, boiled down: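 HEK 293T cells stably bearing CRE-bla were plated at 2,000 cells per well and rested 18 h. Compounds, positive controls or DMSO were added for 3 h at 37 C. LiveBLAzer B/G substrate was then loaded for 2 h at room temperature.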
The target in assay [16] is Beta-2 adrenergic receptor (Homo sapiens) (UniProt P07550). Nature of the assay: Adrenergic beta2 receptor (ADRB2) small molecule antagonists, cell-based qHTS assay (AID 1963592). Further: nearly all actives have a fitted effect of over 50% in size. Further: potency means the concentration at half of the fitted maximal effect. On activity change, negative = inhibition: series mostly up to about 92 µM. The method, boiled down: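 Assay format: CHO-ADRB2 cells, 18-20hr seeding at 37C/5% CO2, then compound plus 1nM isoproterenol agonist mix for 0.5hr RT. Homogeneous time-resolved fluorescence cAMP detection after 1hr, expressed as 665/615 nm ratio.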

The target of assay [17] is D(2) dopamine receptor (Homo sapiens) (UniProt P14416). Kind of assay: Dopamine D2 receptor (DRD2) small molecule agonists, cell-based qHTS assay (AID 1963594). Further: nearly all actives have a fitted effect of over 35% in size. The method, boiled down:
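HEK293 cells stably expressing human DRD2, pre-treated with PDE inhibitor Ro20-1724 (0.1 mM final) and compound 10 min at room temperature, then stimulated with NKH477 (200nM […]) for 30 min. cAMP read by HTRF (665/620 nm).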

Assay [18] can be described thus: cAMP Responsive Elements (CRE) small molecule antagonists, cell-based qHTS assay (AID 1963591; active means well fitted inhibition curve with a large enough effect in the signal ratio in the repeat runs, not every such curve was filed as active; the % refers to the signal ratio; further: potency means the concentration at half of the fitted maximal effect). The method, boiled down: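 First, CRE-bla HEK293T cells settled 18 h at 37 C. Next, compound and 0.25 uM final NKH477 were applied for 3 h. Last, LiveBLAzer B/G substrate was loaded for 2 h at room temperature.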
Assay [19] has as its target Muscarinic acetylcholine receptor M1 (Homo sapiens) (UniProt P11229). Nature of the assay: Cholinergic receptor muscarinic 1 (CHRM1) small molecule antagonists, cell-based qHTS assay (AID 1963588). Further: nearly all actives have a fitted effect of over 40% in size. The method, boiled down: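 Compounds were tested at 15 concentrations in three independent runs. Dye-loaded CHRM1-CHO cells were exposed 5 min at room temperature before stimulation by acetylcholine added at 50nM. Intracellular calcium was read kinetically on FDSS for 3 min.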

Assay [20] addresses D(2) dopamine receptor (Homo sapiens) (UniProt P14416). Nature of the assay: Dopamine D2 receptor (DRD2) small molecule antagonists, cell-based qHTS assay (AID 1963595; active means well fitted inhibition curve with a large enough effect in the signal ratio in the repeat runs, with a control signal flat; the % refers to the signal ratio; further: potency means the concentration at half of the fitted maximal effect). The method, boiled down: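 Antagonist mode in DRD2-HEK293 cells: after compound addition with 0.1 mM Ro20-1724, cells received quinpirole (12 nM) and NKH477 (200 nM) for 30 min at room temperature; HTRF cAMP read after 1 h detection.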
On the % scale 0 is the no-effect control and ±100 the full control effect.

5-hydroxytryptamine receptor 2A (Homo sapiens), sequence (P28223 whole entry, looked up): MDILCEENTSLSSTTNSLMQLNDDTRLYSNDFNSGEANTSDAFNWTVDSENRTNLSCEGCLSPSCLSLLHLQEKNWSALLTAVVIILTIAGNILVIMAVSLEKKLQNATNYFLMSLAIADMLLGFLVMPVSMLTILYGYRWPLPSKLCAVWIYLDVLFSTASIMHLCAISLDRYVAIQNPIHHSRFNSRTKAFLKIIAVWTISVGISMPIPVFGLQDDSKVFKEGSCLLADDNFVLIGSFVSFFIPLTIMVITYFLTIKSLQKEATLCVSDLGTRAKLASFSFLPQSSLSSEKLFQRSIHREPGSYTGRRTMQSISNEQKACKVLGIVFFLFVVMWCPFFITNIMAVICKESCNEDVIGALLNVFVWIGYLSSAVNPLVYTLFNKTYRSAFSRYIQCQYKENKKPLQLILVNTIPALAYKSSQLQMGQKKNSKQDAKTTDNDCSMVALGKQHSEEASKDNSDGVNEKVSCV
D(2) dopamine receptor (Homo sapiens), sequence (P14416 whole entry, looked up): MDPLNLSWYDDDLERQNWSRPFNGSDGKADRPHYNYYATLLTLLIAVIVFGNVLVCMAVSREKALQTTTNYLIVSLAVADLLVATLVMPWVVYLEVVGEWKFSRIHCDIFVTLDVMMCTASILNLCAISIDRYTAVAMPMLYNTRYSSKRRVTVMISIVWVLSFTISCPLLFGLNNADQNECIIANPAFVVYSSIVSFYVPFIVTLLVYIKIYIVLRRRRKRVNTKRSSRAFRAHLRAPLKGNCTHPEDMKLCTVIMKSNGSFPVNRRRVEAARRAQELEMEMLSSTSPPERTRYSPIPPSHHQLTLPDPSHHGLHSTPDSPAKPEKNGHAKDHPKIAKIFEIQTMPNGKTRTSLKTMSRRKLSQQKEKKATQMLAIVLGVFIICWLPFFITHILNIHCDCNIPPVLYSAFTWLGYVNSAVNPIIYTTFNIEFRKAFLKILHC
Muscarinic acetylcholine receptor M1 (Homo sapiens), sequence (P11229 whole entry, looked up): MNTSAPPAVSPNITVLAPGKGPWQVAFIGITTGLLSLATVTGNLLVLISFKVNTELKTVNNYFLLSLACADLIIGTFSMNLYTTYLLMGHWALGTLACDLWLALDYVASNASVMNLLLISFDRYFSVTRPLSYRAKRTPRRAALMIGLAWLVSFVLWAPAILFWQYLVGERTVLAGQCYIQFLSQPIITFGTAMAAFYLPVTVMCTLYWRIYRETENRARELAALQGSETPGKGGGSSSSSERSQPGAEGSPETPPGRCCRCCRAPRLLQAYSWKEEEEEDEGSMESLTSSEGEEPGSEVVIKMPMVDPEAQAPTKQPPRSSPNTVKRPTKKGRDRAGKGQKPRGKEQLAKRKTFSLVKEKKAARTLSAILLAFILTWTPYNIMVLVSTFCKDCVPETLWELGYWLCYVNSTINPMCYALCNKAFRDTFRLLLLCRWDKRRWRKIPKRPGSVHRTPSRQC
Beta-2 adrenergic receptor (Homo sapiens), sequence (P07550 whole entry, looked up): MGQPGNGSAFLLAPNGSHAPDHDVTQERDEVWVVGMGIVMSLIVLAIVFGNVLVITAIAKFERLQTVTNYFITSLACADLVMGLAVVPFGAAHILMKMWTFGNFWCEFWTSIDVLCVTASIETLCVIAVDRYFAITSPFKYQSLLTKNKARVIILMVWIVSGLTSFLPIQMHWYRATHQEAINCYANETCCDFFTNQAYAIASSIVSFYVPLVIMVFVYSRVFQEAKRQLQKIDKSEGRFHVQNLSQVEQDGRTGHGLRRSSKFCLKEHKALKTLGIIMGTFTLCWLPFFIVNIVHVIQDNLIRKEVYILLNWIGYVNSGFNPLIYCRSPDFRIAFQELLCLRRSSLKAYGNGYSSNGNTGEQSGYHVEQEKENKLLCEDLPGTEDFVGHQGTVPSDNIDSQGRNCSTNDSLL
KiSS-1 receptor (Homo sapiens), sequence (Q969F8 whole entry, looked up): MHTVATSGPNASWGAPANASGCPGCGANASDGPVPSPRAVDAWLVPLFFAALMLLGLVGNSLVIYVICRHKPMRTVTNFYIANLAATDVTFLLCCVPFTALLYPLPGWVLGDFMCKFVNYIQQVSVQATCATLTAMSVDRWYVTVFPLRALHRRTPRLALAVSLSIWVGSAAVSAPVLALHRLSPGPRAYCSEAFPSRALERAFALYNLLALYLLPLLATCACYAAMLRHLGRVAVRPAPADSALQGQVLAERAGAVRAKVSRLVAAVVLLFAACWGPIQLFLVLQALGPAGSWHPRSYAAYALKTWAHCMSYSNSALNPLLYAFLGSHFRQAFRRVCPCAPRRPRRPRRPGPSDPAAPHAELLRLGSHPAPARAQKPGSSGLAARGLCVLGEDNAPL
Gonadotropin-releasing hormone receptor (Homo sapiens), sequence (P30968 whole entry, looked up): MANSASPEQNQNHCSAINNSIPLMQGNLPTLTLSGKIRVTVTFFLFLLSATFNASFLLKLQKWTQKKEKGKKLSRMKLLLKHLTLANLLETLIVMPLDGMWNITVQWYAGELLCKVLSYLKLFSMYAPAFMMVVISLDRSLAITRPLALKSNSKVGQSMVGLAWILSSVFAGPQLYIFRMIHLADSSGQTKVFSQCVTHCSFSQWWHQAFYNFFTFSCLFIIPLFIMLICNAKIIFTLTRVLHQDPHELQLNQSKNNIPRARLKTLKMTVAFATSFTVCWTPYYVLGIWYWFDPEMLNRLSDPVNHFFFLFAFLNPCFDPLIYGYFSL

On to `CCOC(=O)COc1ccc2c(c1)CC(NCC(O)c1cccc(Cl)c1)CC2` (configuration not stated), for which the Potency entry in [1], in assay [2], in assay [3], in assay [4], in assay [5] and in assay [6] was “inactive” in each case. In addition, the Potency entry in [7], in assay [8], in assay [9], in assay [11] and in assay [12] was “inactive” throughout. The Potency in [10] is 31.2 µM (active).
As for `OCCN1CCN(CCCN2c3ccccc3Sc3ccc(C(F)(F)F)cc32)CC1`, the Potency entry in assay [1], in [13], in assay [3], in [4], in [5] and in assay [6] was “inactive” throughout. For the same compound, the Potency entry in assay [14], in [7], in assay [15] and in assay [17] was “inactive” each time. The Potency in [16] was 10.6 µM (active).
As to `O=C(N/N=C/c1ccccc1O)c1ccncc1`, the Potency in [1] is 6.68 µM (active); in assay [6], 7.93 µM (active). In addition, the Potency entry in assay [13], in assay [3], in [4], in assay [14], in [8] and in assay [10] was “inactive” each time. Further, the Potency result in assay [11], in [15] and in [18] was “inactive” in each case.
Take `Cc1ccc(N=Nc2c(O)c(C(=O)O)cc3ccccc23)c(S(=O)(=O)O)c1`: the Potency entry in assay [1], in assay [2], in assay [3], in assay [4], in assay [5] and in [6] was “inactive” in each case. Besides, the Potency result in [14], in assay [7], in [9], in assay [10], in assay [19] and in assay [11] was “inactive” throughout. Also, the Potency entry in assay [18], in assay [16], in assay [12], in assay [17] and in assay [20] was “inactive” in each case.
With `CN1CCN(c2cc3c(nn2)Oc2ccccc2N3C)CC1`, the activity, positive = activation in assay [1] is 17.2% [at 19 µM]. In addition, the activation is -0.078% [at 15.8 µM] in assay [2]; -0.0481% [at 11.8 µM] in assay [3]; -1.74% [at 13.5 µM] in assay [4]; 0.736% [at 13.6 µM] in [5]; 6.54% [at 13.5 µM] in assay [8]; -12.8% [at 15.9 µM] in assay [10]. Moreover, the activation in assay [11] is 3.18% [at 15.8 µM]; in [15], 1.47% [at 19 µM]; in assay [12], 4.93% [at 19 µM]; in [17], 11.1% [at 19 µM]. Also, the activity change, negative = cytotoxicity in [6] is -6.1% [at 13.5 µM]; in assay [14] it was 0.69% [at 13.5 µM]; in [7], -9.68% [at 13.5 µM]. For the same compound, in [19], the activity, negative = inhibition was -12.9% [at 12.6 µM]. For the same compound, the activity change, negative = inhibition in [18] was 0.639% [at 18.9 µM]; in [16], 3.6% [at 19 µM]; in assay [20] it was -3.28% [at 18.9 µM].
Take `CCCCC(CC)CN=C(N)NC(N)=NCCCCCCN=C(N)NC(N)=NCC(CC)CCCC` (configuration not stated): the Potency entry in assay [1], in assay [2], in assay [3], in [4], in [5] and in [11] was “inactive” throughout. Moreover, the Potency in [6] is 22.3 µM (active); in [7] it was 19.9 µM (active); in assay [9], 18.3 µM (active); in [18] it was 29.8 µM (active); in assay [16], 29.8 µM (active); in [20], 13.3 µM (active).
Take `CCCCN(CCCC)c1ccc(C(=O)c2ccccc2C(=O)O)c(O)c1`: the Potency result in assay [1], in assay [13], in [3], in assay [4], in [5] and in [16] was “inactive” in each case. Besides, the Potency entry in assay [17] and in assay [20] was “inactive” each time. For the same compound, the Potency in assay [6] was 16.4 µM (active); in assay [14] it was 41.2 µM (active); in assay [7], 20.6 µM (active); in assay [10], 55.5 µM (active); in assay [11], 49.4 µM (active).
`CCCC1C(CC)=CC(CC)=CN1c1ccccc1` (configuration not stated): the Potency in assay [1] was 61.1 µM (active). For the same compound, the Potency result in assay [13], in assay [3], in [4], in assay [5], in assay [7] and in assay [9] was “inactive” in each case. Also, the Potency result in assay [10], in assay [19], in [11], in assay [16], in assay [17] and in [20] was “inactive” each time.
